About 3,000 (1%) of roughly 290,000 compounds were called active. Cut-off read from the data, not from the text of the source: active = inhibition mostly above about 36% (no sharp cut-off); inactive = mostly below about 34%. The full list was thinned out, with actives kept by preference.
Target: T1, Nucleotide-binding oligomerization domain-containing protein 1, Homo sapiens (UniProt Q9Y239)
T1 sequence (whole entry): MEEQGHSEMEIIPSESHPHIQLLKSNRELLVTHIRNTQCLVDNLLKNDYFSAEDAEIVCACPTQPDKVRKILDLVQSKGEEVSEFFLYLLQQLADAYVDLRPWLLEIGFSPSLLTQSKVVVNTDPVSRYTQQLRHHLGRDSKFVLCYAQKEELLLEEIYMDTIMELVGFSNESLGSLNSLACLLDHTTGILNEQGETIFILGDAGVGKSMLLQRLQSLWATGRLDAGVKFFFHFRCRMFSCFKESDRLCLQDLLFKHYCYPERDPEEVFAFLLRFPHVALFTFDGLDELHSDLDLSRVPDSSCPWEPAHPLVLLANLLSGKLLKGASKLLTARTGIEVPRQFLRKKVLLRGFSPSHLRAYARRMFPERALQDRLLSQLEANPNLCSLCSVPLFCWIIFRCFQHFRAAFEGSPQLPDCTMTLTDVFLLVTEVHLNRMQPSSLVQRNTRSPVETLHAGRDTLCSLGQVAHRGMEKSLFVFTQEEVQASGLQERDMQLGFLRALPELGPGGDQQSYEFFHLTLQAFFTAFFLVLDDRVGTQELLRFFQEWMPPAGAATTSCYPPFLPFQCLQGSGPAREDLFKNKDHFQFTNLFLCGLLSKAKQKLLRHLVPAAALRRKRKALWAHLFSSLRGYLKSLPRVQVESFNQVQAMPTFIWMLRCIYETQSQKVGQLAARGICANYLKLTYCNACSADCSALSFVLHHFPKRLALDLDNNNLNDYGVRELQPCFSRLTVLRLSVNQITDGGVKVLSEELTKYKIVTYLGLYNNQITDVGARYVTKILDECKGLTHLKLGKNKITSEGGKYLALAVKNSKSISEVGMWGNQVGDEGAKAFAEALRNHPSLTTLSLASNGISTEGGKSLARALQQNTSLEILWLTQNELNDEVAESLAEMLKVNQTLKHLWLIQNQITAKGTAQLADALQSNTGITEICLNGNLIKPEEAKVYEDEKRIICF
Assay: inhibition of NOD1-driven NF-kB reporter – cell-based, luminescence, uHTS, primary screen (AID 1578)

| Compound | outcome |
| --- | --- |
| COc1ccc(NC(=O)/C(Cl)=C(/Cl)S(=O)Cc2ccccc2)cn1 (stereo not given) | active |
| O=c1c2c(nc3c(-c4cccc(Br)c4)c[nH]n13)CCCC2 | active |
| C=CCNC(=S)N/N=C(\C)c1ccccn1 | active |
| COc1ccc2c(c1)c(C(C)=O)c(C)n2-c1ccc(C(C)=O)cc1 | active |
| CC(=O)c1ccc(N2CCN(C(=S)Nc3ccc(Oc4ccccc4)cc3)CC2)cc1 | active |
| COc1cc(OC)cc(C(=O)Nc2nc(-c3ccccc3)c(-c3ccccc3)o2)c1 | active |
| Cc1ccc(C(=O)OCn2ncc(Cl)c(Cl)c2=O)cc1 | active |
| CCn1nc(C)cc1C(=O)NC1CCCc2c1cnn2-c1ccc(C)c(C)c1 (stereo not given) | active |
| O=C(c1cnc(N2CCN(c3ccccn3)CC2)c2ccccc12)N1CCN(c2cccc(Cl)c2)CC1 | active |
| Cc1cccc(/C=N/NC(=O)c2cccc([N+](=O)[O-])c2)n1 | active |
| Cc1cccc(C)c1OCC(=O)OC/C(O)=C(\C#N)c1nc2ccccc2[nH]1 | active |
| COc1ccccc1N1CCN(c2nc(C)nc3c2oc2ccccc23)CC1.Cl | active |
| COc1cc(OC)c(OC)cc1/C=C/C(=O)c1ccc(NS(=O)(=O)c2ccc(C)cc2)cc1 | active |
| C=CCN(CC=C)C(=S)NC(=O)c1ccc(-c2ccccc2)cc1 | active |
| CN(Cc1ccccc1)S(=O)(=O)c1nnc(NC(=O)c2ccc(F)cc2)s1 | active |
| Cc1ccc(-c2csc(N3CCC(NS(=O)(=O)c4ccc5c(c4)OCCO5)CC3)n2)cc1 | active |
| O=C(Nc1ccccc1)C1=C(c2ccccc2)S(=O)(=O)CCS1(=O)=O | active |
| N#CC(C#N)=C(Nc1ccc(F)cc1)SCc1cccc(Br)c1 | active |
| CCN(c1ccccc1)S(=O)(=O)c1ccc(NC(=S)NC(=O)c2cccs2)cc1 | active |
| CCCc1cc(=O)n2[nH]cc(-c3ccc(Cl)cc3)c2n1 | active |
| Br.CCCCCCCCCn1ccc(=N)cc1 | active |
| c1csc(CCNc2ncnc3sc4c(c23)CCC4)c1 | active |
| Brc1ccc2ncnc(Nc3cccc4ccccc34)c2c1 | active |
| C/C(=N\NC(=O)c1ccc(Cl)cc1)c1ccccn1 | active |
| Cc1ccccc1CN1CCc2c(OCC(=O)N3CCCc4ccccc43)cccc2C1=O | active |
| Cc1ccc(S(=O)(=O)c2cc3cc(Br)ccc3oc2=O)cc1 | active |
| NC(=O)c1cc2ccncc2c2ccccc12 | active |
| O=C1CSc2ccc(C(=O)Nc3cccc(S(=O)(=O)Nc4ccc(Br)cc4)c3)cc2N1 | active |
| O=C(CCCc1nc(-c2ccc(Cl)cc2)no1)NC1CCCCC1 | active |
| COc1ccc(Nc2ncnc3ccc(Br)cc23)cc1OC | active |
